Test results from PubChem BioAssay (NCI).
About 79,000 compounds went through this panel and 15% of them were active in at least one assay; those are over-represented in the sample as a whole. Active and inactive are the calls of the source. No stated cut-off is given here; in the data, active means growth inhibition above about 70%; inactive means the rest. Where a SMILES comes first, the peptide text is derived from it.

Columns and labels:
[1] = NCI Yeast Anticancer Drug Screen. Data for the rad50 strain (AID 155);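 further: 0% = growth of vehicle-only cultures of the same strain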; conditions: S. cerevisiae rad50 strain growth inhibition; at 50.0 µM; stronger effect = higher value
Summary of the method: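 Cells are treated with compound, grown, and their growth is then scored against vehicle-only cultures of the same repair-deficient yeast strain.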

[2] = NCI Yeast Anticancer Drug Screen. Data for the mec2-1 strain (AID 157); conditions: S. cerevisiae mec2-1 strain, at 50.0 µM, stronger effect = higher value
Summary of the method: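 Yeast mec2-1 mutant treated with compound. Readout: growth inhibition vs vehicle controls.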

[3] = NCI Yeast Anticancer Drug Screen. Data for the sgs1 mgt1 strain (AID 161);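 further: 0% = growth of cultures given vehicle only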; conditions: S. cerevisiae sgs1 mgt1 strain, at 50.0 µM, stronger effect = higher value
Summary of the method: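 Test agents were incubated with a DNA-repair-mutant yeast strain. Growth was then read and compared against vehicle-treated controls.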

[4] = NCI Yeast Anticancer Drug Screen. Data for the cln2 rad14 strain (AID 165);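 further: 0% = growth equal to vehicle treated cultures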; conditions: S. cerevisiae cln2 rad14 strain, at 50.0 µM, stronger effect = higher value
Summary of the method: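 cln2 rad14 yeast strain; compound exposure; growth inhibition read vs vehicle controls.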

[5] = NCI Yeast Anticancer Drug Screen. Data for the bub3 strain (AID 167); conditions: S. cerevisiae bub3 mutant strain, at 50.0 µM, stronger effect = higher value
Summary of the method: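 Part of a panel of yeast mutants defective in DNA damage repair or cell cycle regulation. Each strain is grown with compound, and inhibition is calculated relative to solvent-treated cultures.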

[6] = NCI Yeast Anticancer Drug Screen. Data for the mlh1 rad18 strain (AID 175); conditions: S. cerevisiae mlh1 rad18 strain growth inhibition; at 50.0 µM; stronger effect = higher value
Summary of the method: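 Yeast w/ defined DNA-repair lesions; compound exposure; growth vs vehicle controls → % inhibition.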

Measured: growth inhibition

O=C1CN(c2ccccc2)C(=O)CN1/N=C/c1ccc[nH]1
inactive: [1] -27.4% | [2] -7.55% | [3] -4.9% | [4] -21.4% | [5] -7.7% | [6] -13.4%

CC1=CCCCC1O (stereo unspecified)
inactive: [1] -7.15% | [2] 10.6% | [3] -6.7% | [4] 4.55% | [5] 14.1% | [6] -0.6%

CC(=O)Nc1ccc(S(=O)(=O)/C(=C\c2ccc(Cl)o2)c2ccc([N+](=O)[O-])o2)cc1
active: [1] 90.1% | [3] 92.9% | [6] 92.7%
inactive: [2] 56.8% | [4] 57.5% | [5] 61.4%

CC(C)OC(=O)Nc1cccc(C(=O)O)c1
inactive: [1] -6.55% | [2] -6.55% | [3] -2.8% | [4] -14.5% | [5] -16.4% | [6] -0.85%

O=C(O)C1CCN(C(=O)Cc2ccccc2)CC1
inactive: [1] -12.5% | [2] -1.95% | [3] -2.15% | [4] -5.6% | [5] 0.05% | [6] -14.7%

O=C1c2cc3c(cc2C(=O)c2ncccc21)CCCC3
inactive: [1] 64.7% | [2] 48.4% | [3] 62.1% | [4] 10.3%
active: [5] 71.1% | [6] 76.1%

CN(C)C(=O)/C=C/C(=O)O (tested in a mixture with another compound)
inactive: [1] -1.25% | [2] -10.3% | [3] 6.9% | [4] 7.65% | [5] 16.8% | [6] -20.8%

Cn1c(Cl)cn2c3nc4ccccc4nc3c(=O)c(C#N)c12
inactive: [1] 6.1% | [2] -29.2% | [3] -52.1% | [4] 1.3% | [5] -18.1% | [6] -4%

Cn1c(O)c(C=Nc2ccccc2Cl)c(=O)n(C)c1=O
inactive: [1] -11.1% | [2] -4.65% | [3] -9.7% | [4] -38.6% | [5] 0.55% | [6] -28.4%

CC(=O)OCC1OC(n2cnc3c(=S)nc[nH]c32)C(OC(C)=O)C1N(C)C(C)=S (stereo unspecified)
inactive: [1] 38.5% | [2] -4% | [3] 37.6% | [4] 9.85% | [5] 1.25% | [6] 12.6%

CC1CCC(C(C)(C)NO)C(=O)C1 (stereo unspecified)
inactive: [1] -2.8% | [2] 0% | [3] -4.8% | [4] -8.1% | [5] -2.1% | [6] 0.7%

O=C(Nc1ccc(Cl)cc1Cl)C(=O)C(C(=O)c1ccncc1)C1OC(=O)c2ccccc21 (stereo unspecified)
inactive: [1] -1% | [2] -38.3% | [3] -29.2% | [4] 23.4% | [5] 7.95% | [6] -0.4%

CC1(C(O)(c2ccccc2)c2ccccc2)CC1(c1ccccc1)c1ccccc1 (stereo unspecified)
inactive: [1] -21.4% | [2] -2.4% | [3] -10.9% | [4] -8.05% | [5] 1.3% | [6] -2.3%

N#CC(c1ccccc1)c1ccccn1 (stereo unspecified)
inactive: [1] 5.9% | [2] 8.35% | [3] 8.75% | [4] -9.2% | [5] 5.5% | [6] 2.75%

C/C(=N\NS(=O)(=O)c1ccc(C)cc1)P(=O)(O)O
inactive: [1] -6.85% | [2] -13.4% | [3] -24.7% | [4] 8.1% | [5] -16.1% | [6] 22.6%

CC(=O)NNc1nc(C)c(C(=O)NNC(=O)C(=O)Nc2c(C)cccc2C(C)(C)C)s1
inactive: [1] 26.6% | [2] 20.2% | [3] 13.2% | [4] 32.5% | [5] 24.9% | [6] 20.9%

CN1CCc2nc(N)nc(-c3nc(N)nc4c3CN(C)CC4)c2C1
inactive: [1] -3.15% | [2] -12.2% | [3] -11.4% | [4] -17.1% | [5] -37.1% | [6] -1.8%

Cc1cc([N+](=O)[O-])ccc1Sc1c2ccccc2nc2ccccc12
inactive: [1] -63.5% | [2] -16.2% | [3] -13.8% | [4] 11.3% | [5] -17.5% | [6] -18.9%

O=C(NC(c1ccccc1)C(Cl)(Cl)c1ccccc1)c1ccccc1 (stereo unspecified)
inactive: [1] 21.8% | [2] -7.5% | [3] 6.4% | [4] -0.2% | [5] 22.9% | [6] 23.3%

CCC(C)C(N)C(=O)N1CCCC1C(=O)O (stereo not drawn) (H-Ile-Pro-OH; configuration not given here)
inactive: [1] -23.1% | [2] -4.65% | [3] -1.15% | [4] -25.9% | [5] -2.45% | [6] -3.15%

CCOC(=O)c1nnc2cc(-c3ccccc3)nn2c1C
inactive: [1] 6.65% | [2] 0.6% | [3] 18.1% | [4] 25.4% | [5] 41.4% | [6] 28.6%

CC(=O)NNc1nc(C)c(C(/C=C/c2ccc(NC(C)=O)cc2)=N/NS(=O)(=O)c2ccc(C)cc2)s1
inactive: [1] -6.75% | [2] -23.8% | [3] 3.15% | [4] -6.2% | [5] 6.35% | [6] -21.4%

c1ccc(Oc2ccccc2-c2ccccc2)cc1
inactive: [1] 6.1% | [2] -26.1% | [3] -0.7% | [4] -0.65% | [5] -23.1% | [6] 15.9%

COC(=O)c1nc2c(n(C)/c1=N/C(=O)Nc1ccccc1)CCCC2
inactive: [1] 61.5% | [2] -2.9% | [3] 4.25% | [4] -7.65% | [5] 4.65% | [6] -50.6%

NCCN=C(N)C(N)=NCCN
inactive: [1] 19.1% | [2] 5.3% | [3] -2.35% | [4] -54.5% | [5] 7.45% | [6] 8.1%

COc1cc(C(=O)O)cc(OC(C)=O)c1OC
inactive: [1] 16.6% | [2] 3.9% | [3] 8.3% | [4] 8.65% | [5] 3.4% | [6] 20.7%

Cc1cccc(C)c1NC(=O)C(=O)/C(=C(\N)c1ccccc1)c1ccccc1
inactive: [1] -14.3% | [2] -9.5% | [3] -15.2% | [4] 29.8% | [5] 10.2% | [6] -9.15%

COc1cc(C(c2ccc(O)c(OC)c2)c2ccc(O)c(OC)c2)ccc1O
inactive: [1] 31.9% | [2] 15.2% | [3] 34.6% | [4] 30.1% | [5] 4.95% | [6] 24.9%

CC(=O)OC1CCC2(C)C(=CCC3C2CCC2(C)C3CCC23OCCS3)C1 (stereo unspecified)
inactive: [1] 34.5% | [2] 3.4% | [3] 9.35% | [4] 9.1% | [5] -4.35% | [6] 8.5%

C=C(C)[C@@H]1CC[C@@H](C)C[C@H]1O
inactive: [1] 9% | [2] -11.8% | [3] -1.55% | [4] 13.8% | [5] 9.95% | [6] -1.65%

O=C(O)C(=Cc1ccc(Br)cc1)C(=O)O
inactive: [1] 41.5% | [2] -25.8% | [3] 13.5% | [4] 20.8% | [5] 23.1% | [6] 31.9%

CCN(CC)c1ccc2cc(C(=O)Nc3nc(C45CC6CC(CC(C6)C4)C5)cs3)c(=O)oc2c1
inactive: [1] -17.4% | [2] -25.9% | [3] -16.9% | [4] -17.6% | [5] -13.9% | [6] -16.1%

O=C(O)c1ccccc1Sc1ccc([N+](=O)[O-])cn1
inactive: [1] 33.2% | [2] 5.1% | [3] 2.15% | [4] -15.8% | [5] 6.4% | [6] 44.7%

CCOc1ccc2nc(NC(=O)C(=O)C(C(=O)c3ccccc3-c3ccccc3)C3OC(=O)c4ccccc43)sc2c1 (stereo unspecified)
inactive: [1] -18.7% | [2] 23.9% | [3] -19% | [4] 23.1% | [5] -32.1% | [6] -28.6%

O/N=C(/Cc1ccccc1)c1ccccc1
inactive: [1] 26.6% | [2] 33.6% | [3] 11.1% | [4] -17.1% | [5] 5.15% | [6] 17.8%

O=C1CN(CCN2CCCCC2)CC(=O)N2CCCCN12
inactive: [1] -32% | [2] -7.15% | [3] -8.65% | [4] 9.2% | [5] -5.75% | [6] -10.8%

Cc1ccc2c(c1)nc1n2C(c2c(F)cccc2F)SC1 (stereo unspecified)
inactive: [1] 0.15% | [2] -6.45% | [3] 26.9% | [4] 13.4% | [5] 29.3% | [6] -3.7%

CN(C)Cc1cc(C(=O)/C=C/c2ccc(Cl)cc2Cl)cc(CN(C)C)c1O
inactive: [1] 6.4% | [2] -12.8% | [3] 8.55% | [4] -51.4% | [5] 8.85% | [6] 13.8%

CC(=O)Nc1ccc(C(=O)NN2C(=O)C(Cl)C2c2ccccc2O)cc1 (stereo unspecified)
inactive: [1] -24.8% | [2] -16.3% | [3] -45.9% | [4] 0.15% | [5] -38.1% | [6] -32.9%

CCCC(C)C(O)C(C)C (stereo unspecified)
inactive: [1] 1.25% | [2] -19.8% | [3] -5.1% | [4] 3.6% | [5] 8.7% | [6] -18.7%

CCOc1ccc2nc(N=NC(C(C)=O)C(C)=O)sc2c1
inactive: [1] 26.9% | [2] 9.8% | [3] 1.3% | [4] 14.1% | [5] 5.55% | [6] 15.9%
